Reference: PubChem BioAssay AID1159580 (chemical genetic matrix, 2015)
Where “and” joins values, the source holds several entries; their conditions need not be identical. Equal values may be shown once. The whole screen tested about 5,500 compounds, of which about 2,000 (36%) were called active. Roughly 18% stayed inconclusive and do not appear here. Cut-off read from the data, not from the text of the source: active = normalized growth mostly below about 0.91 (no sharp cut-off); inconclusive = no clear call, values can overlap the other calls; inactive = mostly above about 0.92. Some of the results follow.

Test: chemical genetic growth profiling, strain panel (AID 1159580);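 note: tested at 20 µM; growth read once vehicle control cultures reached saturation at 30 °C; 1 = growth at the plate median or of vehicle wells; lower values mean less growth of the strain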
Conditions: S. cerevisiae deletion strains, growth OD

Measured: normalized growth

CC1=C(O)C(=O)C=C2C1=CC=C1[C@@]2(C)CC[C@@]2(C)[C@@H]3C[C@](C)(C(=O)O)CC[C@]3(C)CC[C@]12C
inactive: locus YBR021W, strain FUR4, active compounds read low 0.859 | locus YDL185W, strain tfp1, active compounds read low 0.943 | locus YKL009W, strain mrt4, active compounds read low 0.908 | locus YKL085W, strain MDH1 (second series), active compounds read low 0.941 | locus YKL085W, strain MDH1, active compounds read low 0.941 | locus YNL298W, strain CLA4, active compounds read low 0.918 | locus YNL322C, strain KRE1 (second series), active compounds read low 0.937 | locus YOL012C, strain htz1 0.278
active: locus YAL021C, strain ccr4, active compounds read low 0.56 | locus YAL026C, strain drs2, active compounds read low 0.51 | locus YAL030W, strain snc1, active compounds read low 0.573 | locus YBL061C, strain skt5, active compounds read low 0.479 | locus YBR009C, strain hhf1, active compounds read low 0.375 | locus YBR023C, strain chs3, active compounds read low 0.42 | locus YBR171W, strain sec66, active compounds read low 0.812 | locus YBR229C, strain ROT2, active compounds read low 0.623 | locus YBR231C, strain swc5, active compounds read low 0.307 | locus YBR279W, strain paf1, active compounds read low 0.527 | locus YCL011C, strain gbp2, active compounds read low 0.433 | locus YCL016C, strain dcc1, active compounds read low 0.592 | locus YCL029C, strain bik1, active compounds read low 0.493 | locus YCL061C, strain MRC1, active compounds read low 0.611 | locus YCL069W, strain vba3, active compounds read low 0.611 | locus YCR088W, strain abp1, active compounds read low 0.64 | locus YDL005C, strain med2, active compounds read low 0.509 | locus YDL035C, strain GPR1, active compounds read low 0.391 | locus YDL040C, strain nat1, active compounds read low 0.848 | locus YDL074C, strain BRE1, active compounds read low 0.195 | locus YDL101C, strain DUN1, active compounds read low 0.264 | locus YDL134C, strain PPH21, active compounds read low 0.44 | locus YDL192W, strain arf1, active compounds read low 0.568 | locus YDR001C, strain nth1, active compounds read low 0.806 | locus YDR069C, strain doa4, active compounds read low 0.327 | locus YDR101C, strain arx1, active compounds read low 0.665 | locus YDR137W, strain rgp1, active compounds read low 0.238 | locus YDR159W, strain sac3, active compounds read low 0.403 | locus YDR162C, strain NBP2, active compounds read low 0.098 | locus YDR195W, strain ref2 0.348 | locus YDR297W, strain sur2, active compounds read low 0.429 | locus YDR318W, strain mcm21, active compounds read low 0.523 | locus YDR334W, strain swr1, active compounds read low 0.353 | locus YDR335W, strain msn5, active compounds read low 0.522 | locus YDR388W, active compounds read low 0.683 | locus YDR392W, strain spt3, active compounds read low 0.101 | locus YDR502C, strain sam2, active compounds read low 0.521 | locus YEL003W, strain gim4, active compounds read low 0.489 | locus YEL037C, strain rad23, active compounds read low 0.769 | locus YEL061C, strain CIN8 (second series), active compounds read low 0.403 | locus YEL061C, strain CIN8, active compounds read low 0.391 | locus YER015W, strain faa2, active compounds read low 0.429 | locus YER016W, strain bim1, active compounds read low 0.565 | locus YER110C, active compounds read low 0.766 | locus YER111C, strain swi4, active compounds read low 0.329 | locus YER155C, strain BEM2 (second series), active compounds read low 0.342 | locus YER155C, strain BEM2, active compounds read low 0.254 | locus YER167W, strain BCK2, active compounds read low 0.334 | locus YFR010W, strain ubp6, active compounds read low 0.657 | locus YGL078C, strain dbp3, active compounds read low 0.905 | locus YGL086W, strain mad1, active compounds read low 0.619 | locus YGL167C, strain pmr1, active compounds read low 0.706 | locus YGL173C, strain kem1, active compounds read low 0.27 | locus YGL227W, strain vid30, active compounds read low 0.571 | locus YGL240W, strain doc1, active compounds read low 0.646 | locus YGL248W, strain PDE1, active compounds read low 0.369 | locus YGL253W, strain hxk2, active compounds read low 0.485 | locus YGR135W, strain pre9, active compounds read low 0.557 | locus YGR252W, strain gcn5, active compounds read low 0.5 | locus YHR013C, strain ard1, active compounds read low 0.273 | locus YHR027C, strain rpn1, active compounds read low 0.423 | locus YHR030C, strain SLT2, active compounds read low 0.248 and 0.76 | locus YHR079C, strain IRE1 (second series), active compounds read low 0.659 | locus YHR079C, strain IRE1, active compounds read low 0.732 | locus YHR094C, strain hxt1, active compounds read low 0.721 | locus YHR129C, strain ARP1, active compounds read low 0.349 | locus YHR142W, strain chs7, active compounds read low 0.309 | locus YHR200W, strain rpn10, active compounds read low 0.749 | locus YIL066C, strain RNR3, active compounds read low 0.308 | locus YIL073C, strain SPO22, active compounds read low 0.623 | locus YIL125W, strain kgd1, active compounds read low 0.812 | locus YIR030C, strain dcg1, active compounds read low 0.552 | locus YJL092W, strain hpr5, active compounds read low 0.7 | locus YJL095W, strain BCK1 (second series), active compounds read low 0.372 | locus YJL095W, strain BCK1, active compounds read low 0.211 and 0.783 | locus YJL115W, strain asf1, active compounds read low 0.856 | locus YJL129C, strain trk1, active compounds read low 0.35 | locus YJL134W, strain LCB3, active compounds read low 0.692 | locus YJL154C, strain vps35, active compounds read low 0.776 | locus YJL164C, strain tpk1, active compounds read low 0.316 | locus YJL166W, strain qcr8, active compounds read low 0.312 | locus YJL168C, strain set2, active compounds read low 0.866 | locus YJL187C, strain SWE1 (second series), active compounds read low 0.142 | locus YJR043C, strain POL32, active compounds read low 0.385 | locus YJR066W, strain TOR1, active compounds read low 0.792 | locus YKL068W, active compounds read low 0.895 | locus YKL160W, strain elf1, active compounds read low 0.541 | locus YKL190W, strain CNB1, active compounds read low 0.315 | locus YKR001C, strain vps1, active compounds read low 0.13 | locus YKR026C, strain gcn3, active compounds read low 0.852 | locus YKR091W, strain srl3, active compounds read low 0.843 | locus YLL001W, strain dnm1, active compounds read low 0.617 | locus YLL026W, active compounds read low 0.74 | locus YLL041C, strain sdh2, active compounds read low 0.764 | locus YLR027C, strain aat2, active compounds read low 0.502 | locus YLR039C, strain RIC1, active compounds read low 0.157 | locus YLR058C, strain SHM2, active compounds read low 0.224 | locus YLR102C, strain apc9, active compounds read low 0.83 | locus YLR113W, strain HOG1, active compounds read low 0.472 | locus YLR221C, strain rsa3, active compounds read low 0.419 | locus YLR258W, strain gsy2, active compounds read low 0.541 | locus YLR262C, strain YPT6 (second series), active compounds read low 0.149 | locus YLR262C, strain YPT6, active compounds read low 0.182 | locus YLR268W, strain sec22, active compounds read low 0.355 | locus YLR320W, strain mms22, active compounds read low 0.256 | locus YLR330W, strain CHS5, active compounds read low 0.253 | locus YLR342W, strain FKS1 (second series), active compounds read low 0.336 | locus YLR342W, strain FKS1, active compounds read low 0.387 | locus YLR357W, strain rsc2, active compounds read low 0.731 | locus YLR370C, strain arc18, active compounds read low 0.704 | locus YLR371W, strain rom2, active compounds read low 0.418 | locus YLR384C, strain iki3, active compounds read low 0.759 | locus YLR418C, strain cdc73, active compounds read low 0.176 | locus YML016C, strain PPZ1, active compounds read low 0.547 | locus YML032C, strain rad52, active compounds read low 0.533 | locus YML120C, strain ndi1, active compounds read low 0.608 | locus YML124C, strain tub3, active compounds read low 0.738 | locus YMR058W, strain fet3, active compounds read low 0.0928 | locus YMR078C, strain ctf18, active compounds read low 0.472 | locus YMR125W, strain sto1, active compounds read low 0.827 | locus YMR129W, active compounds read low 0.795 | locus YMR205C, strain PFK2, active compounds read low 0.337 | locus YMR223W, strain ubp8, active compounds read low 0.581 | locus YMR231W, strain pep5, active compounds read low 0.365 | locus YMR263W, strain SAP30, active compounds read low 0.561 | locus YMR307W, strain GAS1, active compounds read low 0.252 | locus YNL067W, strain RPL9B, active compounds read low 0.518 | locus YNL071W, strain lat1, active compounds read low 0.11 | locus YNL183C, strain NPR1, active compounds read low 0.728 | locus YNL209W, strain ssb2, active compounds read low 0.303 | locus YNL233W, strain BNI4, active compounds read low 0.287 | locus YNL248C, strain rpa49, active compounds read low 0.708 | locus YNL250W, strain rad50, active compounds read low 0.887 | locus YNL271C, strain bni1, active compounds read low 0.882 | locus YNL307C, strain MCK1, active compounds read low 0.093 | locus YNR049C, strain mso1, active compounds read low 0.781 | locus YNR052C, strain pop2, active compounds read low 0.664 | locus YOL147C, strain pex11, active compounds read low 0.137 | locus YOR001W, strain rrp6, active compounds read low 0.678 | locus YOR061W, strain CKA2, active compounds read low 0.509 | locus YOR069W, strain VPS5, active compounds read low 0.638 | locus YOR070C, strain gyp1, active compounds read low 0.449 | locus YOR080W, strain dia2, active compounds read low 0.674 | locus YOR083W, strain WHI5, active compounds read low 0.624 | locus YOR106W, strain vam3, active compounds read low 0.244 | locus YOR136W, strain idh2, active compounds read low 0.765 | locus YOR144C, strain elg1, active compounds read low 0.304 | locus YOR184W, strain ser1, active compounds read low 0.173 | locus YOR231W, strain MKK1, active compounds read low 0.75 | locus YOR265W, strain rbl2, active compounds read low 0.552 | locus YOR270C, strain vph1, active compounds read low 0.236 | locus YOR290C, strain snf2, active compounds read low 0.249 | locus YOR316C, strain cot1, active compounds read low 0.698 | locus YPL051W, strain arl3, active compounds read low 0.209 | locus YPL078C, strain atp4, active compounds read low 0.528 | locus YPL106C, strain sse1, active compounds read low 0.435 | locus YPL240C, strain hsp82, active compounds read low 0.444 | locus YPL241C, strain CIN2, active compounds read low 0.565 | locus YPL256C, strain CLN2, active compounds read low 0.663 | locus YPR119W, strain clb2, active compounds read low 0.61 | locus YPR141C, strain kar3, active compounds read low 0.886 | locus YPR163C, strain tif3, active compounds read low 0.257 | locus YPR167C, strain met16, active compounds read low 0.538 | strain wtn01, active compounds read low 0.436
